Five compounds from PubChem BioAssay can be followed below.

Calls of active or inactive are those of the source.

Test [1] can be described thus: small molecules captured by biotinylated probe aFSTL3 – biochemical, small-molecule microarray, fluorescence 635/667, stem cell growth factor project, primary screen (AID 1064).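 Further: measures binding of the biotinylated anti-FSTL3 antibody to printed compounds.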 Particulars: higher = more signal.
Test [2] can be described thus: binders from COS7 lysate, DM2A8 probe, primary screen, torsin A project, cell lysate, small-molecule microarray, fluorescence 635/667 (AID 1065). As to conditions: higher = more signal, COS7 lysate expressing mutant human TOR1A.
A short description of test [3]: small molecules captured by biotinylated probe aFGF2 – biochemical, small-molecule microarray, fluorescence 635/667, stem cell growth factor project, primary screen (AID 1067).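 Further: measures binding of biotinylated aFGF2 protein to printed compounds on slides; z-score merges feature fluorescence and signal-to-noise across triplicate slides.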 Particulars: higher = more signal.
The nature of test [4]: small molecules captured by biotinylated probe aFGF10 – biochemical, small-molecule microarray, fluorescence 635/667, stem cell growth factor project, primary screen (AID 1071).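 Further: score merges 667 nm spot intensity and signal to noise from triplicate slides.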 As to conditions: higher = more signal.
Test [5] deals with Neurogenic locus notch homolog protein 2 (Homo sapiens) (UniProt Q04721). Briefly: small molecules binding Notch2 protein – biochemical, small-molecule microarray, 635 nm fluorescence, stem cell growth factors, primary screen (AID 1073). As to conditions: higher = more signal.
Test [6] has as its target Pro-neuregulin-1, membrane-bound isoform (Homo sapiens) (UniProt Q02297). The test is described as follows: small molecules binding neuregulin-1 protein – biochemical, small-molecule microarray, fluorescence 635/667, psychiatric disease protein project, primary screen (AID 1075).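 Further: score combines 667 nm spot fluorescence with signal to noise.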 Particulars: NRG1 binding, 635 nm fluorescence, higher = more signal.
The test system of test [7] is Neuregulin-1 EGF-like domain. Briefly: small molecules binding NRG1 EGF domain – biochemical, small-molecule microarray, 635 nm fluorescence, primary screen (AID 1081).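 Further: binding of the protein to compounds printed on small-molecule microarray slides.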 As to conditions: higher = more signal.
Test [8] can be described thus: FRG1 expression reporter modulators in myotubes – cell-based, C2C12 myotubes, firefly/Renilla luciferase, luminescence, FRG1 inhibition for FSHD, primary screen (AID 1084). Particulars: FRG1 promoter luciferase, higher = more signal, called active from +8 up or from −8 down.
Test [9] in a line: small molecules captured by biotinylated probe aFST – biochemical, small-molecule microarray, fluorescence 635/667, stem cell growth factor project, primary screen (AID 1086).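 Further: score merges 667 nm fluorescence with signal-to-noise of each printed compound spot.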 Particulars: higher = more signal.
Test [10] is described as follows: binders of probe aHhip on microarray, primary screen, stem cell growth factor project, biochemical, small-molecule microarray, fluorescence 635/667 (AID 1087).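 Further: score merges spot fluorescence at 667nm with spot signal to noise ratio.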 Particulars: higher = more signal.
Test [11] relates to PRMT1 (protein arginine N-methyltransferase 1). Briefly: small molecules binding arginine methyltransferase PRMT1 – biochemical, small-molecule microarray, 635 nm fluorescence, primary screen (AID 1088).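 Further: binding of Prmt1 protein to compounds spotted on small-molecule microarray slides.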 As to conditions: higher = more signal.
Test [12] is described as follows: growth effects on S. cerevisiae YJM789 – YJM789 clinical isolate, OD600, 24 h, basal, primary screen (AID 1089).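 Further: growth of clinical yeast isolate S. cerevisiae YJM 789 seeded 1000 cells per well; test concentration not given here.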 Particulars: higher = more signal, called active from +8 up or from −8 down.
Test [13] is described as follows: S. pombe growth modifiers, basal conditions – strain 972, OD600, 24 h, no modulator, primary screen (AID 1090).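 Further: basal condition with compound alone and no growth modifier present; test concentration not given here.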 Particulars: S. pombe 972 growth, higher = more signal, called active from +8 up or from −8 down.
Test [14] in a line: budding yeast growth modifiers under rapamycin – strain BY4716, OD600, 96 h, primary screen (AID 1091). Further: test concentration not given here. Particulars: S. cerevisiae BY4716 + rapamycin, higher = more signal, called active from +8 up or from −8 down.
The target in test [15] is Torsin-1A-interacting protein 2 (Homo sapiens) (UniProt Q8NFQ8). Briefly: small molecules binding lysate-expressed LULL1 – cell lysate, human LULL1 lysate, 635/667 nm fluorescence, primary screen (AID 1092).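 Further: probe is lysate of COS7 cells overexpressing human LULL1; score merges per-feature 667 nm fluorescence with signal-to-noise.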 As to conditions: small-molecule microarray, hLULL1 lysate binding, 635 nm fluorescence; higher = more signal.
The nature of test [16]: optical density change of DRC41 E. coli – strain DRC41, OD650, 24 h, E. coli filamentation project, primary screen (AID 1093).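 Further: MC1000 strain lacking acrAB efflux and sulA so SOS filamentation is blocked; test concentration not given here.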 Particulars: E. coli DRC41 growth, higher = more signal, called active from +8 up or from −8 down.
A short description of test [17]: probe aLefty2 binding to arrayed compounds – biochemical, biotinylated probe, 635/667 nm fluorescence, primary screen (AID 1094).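 Further: score merges spot fluorescence near 667 nm with spot signal-to-noise ratio.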 As to conditions: small-molecule microarray, higher = more signal.
For test [18], the system named is Noggin (protein binding on small-molecule microarray). The test is described as follows: small molecules binding Noggin protein – biochemical, 635/667 nm fluorescence, primary screen (AID 1095).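 Further: score merges 667 nm feature fluorescence with signal to noise over triplicate slides.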 As to conditions: 635 nm fluorescence, higher = more signal.
In test [19] the target is Neurogenic locus notch homolog protein 3 (Homo sapiens) (UniProt Q9UM47). The test is described as follows: small molecules binding NOTCH3 protein – biochemical, 635/667 nm fluorescence, primary screen (AID 1096). Particulars: small-molecule microarray, 635 nm fluorescence, higher = more signal.
Test [20] is described as follows: probe aEGFR binding to arrayed compounds – biochemical, biotinylated probe, 635/667 nm fluorescence, primary screen (AID 1097).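 Further: probe is a biotinylated anti-EGFR antibody binding compounds printed on slides; score combines fluorescence near 667 nm and signal to noise of each spot.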 As to conditions: small-molecule microarray, higher = more signal.

Chain of Torsin-1A-interacting protein 2 (Homo sapiens) (Q8NFQ8 whole entry, looked up): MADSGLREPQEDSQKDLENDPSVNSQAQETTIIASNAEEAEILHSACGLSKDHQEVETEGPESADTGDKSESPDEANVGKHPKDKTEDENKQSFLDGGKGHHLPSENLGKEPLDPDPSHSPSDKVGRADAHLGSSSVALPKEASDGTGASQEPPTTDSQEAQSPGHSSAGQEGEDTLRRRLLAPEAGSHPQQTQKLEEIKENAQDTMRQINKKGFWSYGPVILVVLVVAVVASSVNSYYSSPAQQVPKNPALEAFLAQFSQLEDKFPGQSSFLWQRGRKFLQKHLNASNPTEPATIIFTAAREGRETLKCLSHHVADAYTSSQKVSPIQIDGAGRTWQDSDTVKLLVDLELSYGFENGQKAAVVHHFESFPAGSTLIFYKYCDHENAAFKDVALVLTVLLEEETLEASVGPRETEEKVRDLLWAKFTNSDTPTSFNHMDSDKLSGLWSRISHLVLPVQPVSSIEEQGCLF
Chain of Pro-neuregulin-1, membrane-bound isoform (Homo sapiens) (Q02297 whole entry, looked up, the tested form may be a part, canonical isoform): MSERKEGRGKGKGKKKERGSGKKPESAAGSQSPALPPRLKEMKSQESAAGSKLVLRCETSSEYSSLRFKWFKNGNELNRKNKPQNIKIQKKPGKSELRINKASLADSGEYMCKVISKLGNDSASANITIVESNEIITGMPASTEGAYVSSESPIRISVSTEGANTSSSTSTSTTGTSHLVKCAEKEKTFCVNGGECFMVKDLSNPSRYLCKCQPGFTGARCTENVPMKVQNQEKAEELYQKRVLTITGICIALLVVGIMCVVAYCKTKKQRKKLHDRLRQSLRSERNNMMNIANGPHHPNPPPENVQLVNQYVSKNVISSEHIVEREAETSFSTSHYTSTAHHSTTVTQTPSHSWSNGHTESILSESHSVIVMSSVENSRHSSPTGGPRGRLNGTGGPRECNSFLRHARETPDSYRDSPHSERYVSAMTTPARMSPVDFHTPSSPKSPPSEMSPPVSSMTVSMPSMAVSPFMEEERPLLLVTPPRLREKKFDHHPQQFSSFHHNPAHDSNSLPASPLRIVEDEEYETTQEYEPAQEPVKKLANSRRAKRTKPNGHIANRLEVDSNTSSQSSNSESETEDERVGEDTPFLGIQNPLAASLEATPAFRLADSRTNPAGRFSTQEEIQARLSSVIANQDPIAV
Chain of Neurogenic locus notch homolog protein 2 (Homo sapiens) (Q04721 whole entry, looked up, canonical isoform): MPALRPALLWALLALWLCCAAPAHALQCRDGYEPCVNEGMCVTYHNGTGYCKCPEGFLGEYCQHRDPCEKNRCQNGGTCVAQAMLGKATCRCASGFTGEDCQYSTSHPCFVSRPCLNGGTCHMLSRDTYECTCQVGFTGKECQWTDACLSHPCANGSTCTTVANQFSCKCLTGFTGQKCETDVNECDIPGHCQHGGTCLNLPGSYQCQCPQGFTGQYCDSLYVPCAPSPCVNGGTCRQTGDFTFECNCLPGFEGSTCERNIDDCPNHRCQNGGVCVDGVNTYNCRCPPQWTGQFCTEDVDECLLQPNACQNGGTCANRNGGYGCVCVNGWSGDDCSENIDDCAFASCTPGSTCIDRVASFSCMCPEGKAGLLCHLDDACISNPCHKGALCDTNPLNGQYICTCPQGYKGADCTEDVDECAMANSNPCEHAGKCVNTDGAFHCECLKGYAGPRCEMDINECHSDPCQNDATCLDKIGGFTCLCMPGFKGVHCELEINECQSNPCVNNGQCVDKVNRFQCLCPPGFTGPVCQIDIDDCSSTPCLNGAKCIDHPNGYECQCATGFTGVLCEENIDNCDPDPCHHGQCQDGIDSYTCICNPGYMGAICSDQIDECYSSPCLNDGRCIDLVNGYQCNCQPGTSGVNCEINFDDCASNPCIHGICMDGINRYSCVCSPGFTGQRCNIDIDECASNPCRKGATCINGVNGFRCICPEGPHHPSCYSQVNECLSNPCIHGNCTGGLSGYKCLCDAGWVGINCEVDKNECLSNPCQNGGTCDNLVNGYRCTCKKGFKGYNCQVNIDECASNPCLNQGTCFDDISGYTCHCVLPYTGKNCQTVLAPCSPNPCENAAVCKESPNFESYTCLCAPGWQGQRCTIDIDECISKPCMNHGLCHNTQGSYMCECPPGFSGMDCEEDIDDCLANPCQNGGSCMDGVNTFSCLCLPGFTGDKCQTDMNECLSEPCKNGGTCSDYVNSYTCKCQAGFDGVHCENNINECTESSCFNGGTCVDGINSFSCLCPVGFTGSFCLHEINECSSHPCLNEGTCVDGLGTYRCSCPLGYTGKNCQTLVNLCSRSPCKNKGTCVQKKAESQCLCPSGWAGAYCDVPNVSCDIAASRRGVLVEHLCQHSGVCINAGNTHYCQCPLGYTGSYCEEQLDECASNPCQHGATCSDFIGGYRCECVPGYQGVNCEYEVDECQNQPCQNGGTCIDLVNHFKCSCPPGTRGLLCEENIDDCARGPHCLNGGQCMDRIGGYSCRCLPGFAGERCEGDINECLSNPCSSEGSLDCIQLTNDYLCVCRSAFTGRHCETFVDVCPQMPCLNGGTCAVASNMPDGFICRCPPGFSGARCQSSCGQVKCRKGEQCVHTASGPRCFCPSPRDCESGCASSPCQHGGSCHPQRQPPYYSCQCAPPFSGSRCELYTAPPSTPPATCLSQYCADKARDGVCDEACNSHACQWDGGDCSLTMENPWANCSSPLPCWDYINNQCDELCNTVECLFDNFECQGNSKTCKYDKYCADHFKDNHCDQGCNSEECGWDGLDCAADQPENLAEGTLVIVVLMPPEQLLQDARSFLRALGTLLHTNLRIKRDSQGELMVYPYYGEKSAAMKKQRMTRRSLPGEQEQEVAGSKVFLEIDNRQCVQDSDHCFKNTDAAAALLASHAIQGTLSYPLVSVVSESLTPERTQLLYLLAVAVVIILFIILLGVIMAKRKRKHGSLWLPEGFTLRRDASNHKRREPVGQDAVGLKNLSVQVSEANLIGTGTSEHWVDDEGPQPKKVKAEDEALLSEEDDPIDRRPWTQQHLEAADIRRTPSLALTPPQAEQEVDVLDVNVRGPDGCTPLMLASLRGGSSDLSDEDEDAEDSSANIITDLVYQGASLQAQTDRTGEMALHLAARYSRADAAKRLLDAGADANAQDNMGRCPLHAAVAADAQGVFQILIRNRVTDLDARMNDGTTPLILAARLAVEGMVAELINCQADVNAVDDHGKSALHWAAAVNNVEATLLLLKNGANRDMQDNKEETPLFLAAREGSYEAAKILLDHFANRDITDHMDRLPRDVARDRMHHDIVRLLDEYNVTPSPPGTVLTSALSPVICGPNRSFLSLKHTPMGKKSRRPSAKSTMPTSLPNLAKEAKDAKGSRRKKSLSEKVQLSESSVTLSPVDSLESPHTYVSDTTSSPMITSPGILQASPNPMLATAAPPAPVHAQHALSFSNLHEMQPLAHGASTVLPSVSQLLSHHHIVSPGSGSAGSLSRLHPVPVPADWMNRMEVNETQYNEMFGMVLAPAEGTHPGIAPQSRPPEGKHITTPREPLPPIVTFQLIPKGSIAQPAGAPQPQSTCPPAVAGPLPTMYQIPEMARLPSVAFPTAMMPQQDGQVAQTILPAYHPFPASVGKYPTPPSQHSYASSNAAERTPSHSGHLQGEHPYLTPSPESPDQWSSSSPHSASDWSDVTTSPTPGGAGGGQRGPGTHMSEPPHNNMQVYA

In the case of `C=CCNC(=O)[C@H]1[C@@H]2C(=O)O[C@@H](c3ccccc3)[C@@H](c3ccccc3)N2[C@@H](c2ccc(OCCO)cc2)[C@]12C(=O)N(C(=O)OCCOC)c1ccccc12`, the composite z-score in [1] is -0.268; in [2] it was 0.847; in test [3] it was 0.0732; in test [4], 0.591; in test [5], 1.45; in test [6] it was 1.53. For the same compound, the composite z-score was 1.38 in test [7]; 0.854 in [9]; 0.251 in [10]; 1.54 in test [11]; 3.07 in test [15]; 0.0316 in test [17]. In addition, the composite z-score in test [18] amounted to 1.09; in test [19], 1.04; in [20], 0.107. Also, the z-score in test [8] is -2.56 (inactive); in [12], 2.07 (inactive); in test [13], 0.0313 (inactive); in test [14] it was 4.62 (inactive); in [16], 0.909 (inactive).

For the compound `COC(=O)C(CC#Cc1ccc2c(c1)[C@]1(C(=O)N2)[C@H](c2ccc(O)cc2)N2[C@H](c3ccccc3)[C@H](c3ccccc3)OC(=O)[C@H]2[C@@H]1C(=O)Nc1nc2ccccc2s1)C(=O)OC`, the composite z-score in test [1] is -0.386; in test [2] it was 0.372; in test [3], 0.0402; in test [4], 1.08; in test [5], 1.23; in test [6] it was 1.44. In addition, the composite z-score is 1.24 in test [7]; 0.313 in [9]; -0.0672 in test [10]; 1.54 in [11]; 3.22 in test [15]; 0.0669 in test [17]. Also, the figures for the composite z-score in test [18], in [19] and in test [20] were 0.508, 1.13 and 0.0414, respectively. In addition, the z-score was -0.532 (inactive) in test [8]; -1.28 (inactive) in test [12]; -0.496 (inactive) in test [13]; -1.33 (inactive) in test [14]; 0.91 (inactive) in [16].

As for `[N-]=[N+]=NCc1ccccc1C[C@]1(C(=O)N2CCOCC2)N=C(c2ccc(OCCCO)cc2)O[C@H]1c1ccccc1N=[N+]=[N-]`, the composite z-score stood at 0.0631 in test [1]; 1.43 in test [2]; 0.136 in [3]; 1.12 in [4]; 1.55 in [5]; 0.872 in test [6]. Further, the composite z-score in test [7] came out at 1.29; in test [9] it was 2.05; in [10] it was 0.259; in [11] it was 1.41; in test [15], 3.51; in [17], 0.349. Also, the composite z-score came to 1.5 in test [18], 1.03 in [19] and 0.144 in [20]. Also, the z-score is -0.395 (inactive) in test [8]; -1.18 (inactive) in [12]; -2.26 (inactive) in [13]; 2.79 (inactive) in test [14]; 0.188 (inactive) in test [16].

Take `CCOC(=O)C=Cc1cc([N+](=O)[O-])ccc1O`: the composite z-score is 0.36 in test [1]; -0.11 in [2]; -0.159 in test [3]; -0.239 in test [4]; -1 in [5]; -0.306 in [6]. Further, the composite z-score in [7] was 0.358; in test [9], -0.31; in test [10], 0.0044; in test [11], 0.385; in test [15], 0.381; in test [17] it was -0.088. For the same compound, the figures for the composite z-score in test [18], in test [19] and in test [20] were -0.609, -0.465 and -0.141, respectively. In addition, the z-score in test [8] is 2.07 (inactive); in test [12], -1.21 (inactive); in test [13], -0.201 (inactive); in test [14], -1.62 (inactive); in test [16], -0.828 (inactive).

On to `C=CCOC(=O)[C@H]1[C@@H]2C(=O)O[C@@H](c3ccccc3)[C@@H](c3ccccc3)N2[C@@H](c2ccc(OCCOC(=O)[C@H]3C[C@H]4C(=O)N5CCC[C@H]5C(=O)N4[C@H]3c3ccc(O)cc3)cc2)[C@]12C(=O)Nc1ccc(I)cc12`, for which the composite z-score in test [1] is 2.15; in [2], 2.13; in test [3], 0.555; in test [4] it was 0.791; in test [5], 1.71; in [6], 2.72. The composite z-score in test [7] turned out to be 1.44; in [9] it was 2.72; in test [10] it was 2.39; in test [11], 1.53; in test [15], 3.64; in test [17], 1.46. Further, the composite z-score stood at 2 in test [18], 1.05 in test [19] and 0.993 in [20]. In addition, the z-score is -0.269 (inactive) in [8]; -0.324 (inactive) in [12]; -1.65 (inactive) in test [13]; 0.0891 (inactive) in test [14]; 1.07 (inactive) in [16].
